Measured values published in the supplement of paper PMC10042075.
“And” between values parts separate entries of the source, which are not always exact repeats. Equal entries are not always repeated. Structures can show the parent of a compound that is named as a salt. ± gives the standard deviation of the averaged measurements.

What follows are compounds tested on LASCPC-01 (assay: cell viability relative to DMSO control (fraction); higher = less growth inhibition (more viable cells)). Details: 2 µM; 72 h.
Method: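 High-throughput single-dose screen in the LASCPC-01 NEPC cell line in 384-well plates. Cells were treated with each compound at 2 µM for 72 h, and viability was read by CellTiter-Glo luminescence. Values are normalised to the DMSO control (compound/DMSO) from three replicates; only the 5-HT-related subset of the 7315-compound library is given.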

Compound | cell viability
CN1CCC[C@@H]1Cc1c[nH]c2ccc(CCS(=O)(=O)c3ccccc3)cc12 [Eletriptan HBr] | 0.983
CNS(=O)(=O)Cc1ccc2[nH]cc(CCN(C)C)c2c1 [Sumatriptan Succinate] | 0.971
Fc1ccc2c(CCNCc3cccc(OCC(F)(F)C(F)F)c3)c[nH]c2c1 [idalopirdine] | 0.923
CN1CCC(=C2c3ccccc3C=Cc3ccccc32)CC1 [Cyproheptadine hydrochloride] | 1.14
COc1ccc2cccc(CCNC(C)=O)c2c1 [Agomelatine] | 1.07
CNCCC(Oc1ccc(C(F)(F)F)cc1)c1ccccc1 (stereo not given) [Fluoxetine] | 0.892 ± 0.41
COc1cc2c(cc1OC)[C@@H]1Cc3ccc(OC)c(OC)c3CN1CC2 [Rotundine] | 1.05
NCCCCCNCC12CC3CC(CC(C3)C1)C2 [IEM 1754 dihydrobroMide] | 0.808
Fc1ccc([C@@H]2CCNC[C@H]2COc2ccc3c(c2)OCO3)cc1 [Paroxetine hydrochloride hemihydrate (MW = 374.83)] | 1.09
O=C1NCCN1CCN1CCC(c2cn(-c3ccc(F)cc3)c3ccc(Cl)cc23)CC1 [Sertindole] | 0.499
COc1ccccc1N1CCN(CCCCN2C(=O)c3ccccc3C2=O)CC1 [NAN-190 hydrobromide] | 0.884
CN1CCCCC1CCN1c2ccccc2Sc2ccc([S+](C)[O-])cc21 (stereo not given) [Mesoridazine Besylate] | 1.07
COc1cc(/C=C/C(=O)O)ccc1O [Sodium ferulic] | 0.909
COc1ccccc1N1CCN(CCN(C(=O)c2ccc(F)cc2)c2ccccn2)CC1 [p-MPPF dihydrochloride] | 0.362
CNCCC(Oc1ccc(C(F)(F)F)cc1)c1ccccc1 (stereo not given) [Fluoxetine hydrochloride] | 0.686
Cn1c(=O)cnn(CCCCN2CCN(c3ncccn3)CC2)c1=O [Eptapirone] | 0.947
CN(C)C/C=C(/c1ccc(Br)cc1)c1cccnc1 [Zimelidine dihydrochloride] | 1.01
CC(CN1c2ccccc2Sc2ccccc21)N(C)C (stereo not given) [Promethazine] | 1.11
CN1[C@@H]2CC[C@H]1CC(OC(=O)c1c[nH]c3ccccc13)C2 (stereo not given in full) [3-Tropanyl-indole-3-carboxylate hydrochloride] | 1.04
Cc1nc2n(c(=O)c1CCN1CCC(c3noc4cc(F)ccc34)CC1)CCCC2 [Risperidone] | 0.99

Compound | cell viability
CN(C)CCCC1(c2ccc(F)cc2)OCc2cc(C#N)ccc21 (stereo not given) [Citalopram hydrobromide] | 1.06
CN1CCN(c2nc3cc(C(F)(F)F)ccc3n3cccc23)CC1 | 0.521
Cc1ncc(CO)c(CO)c1O [Metadoxine] | 1.13
NC(N)=NC(N)=Nc1ccccc1 [1-Phenylbiguanide] | 0.991
CN(C)CCCN1c2ccccc2CCc2ccc(Cl)cc21 [Clomipramine hydrochloride] | 0.987
CN[C@H]1CC[C@@H](c2ccc(Cl)c(Cl)c2)c2ccccc21 [Sertraline HCl] | 0.833
O=c1[nH]c2ccccc2n1CCN1CCN(c2cccc(C(F)(F)F)c2)CC1 [Flibanserin] | 1.02
COc1ccc(NC(=O)Nc2ccc(F)cc2F)cc1-c1c(Br)cnn1C [Nelotanserin] | 1.09
O=C1[C@@H]2[C@H]3CC[C@H](C3)[C@@H]2C(=O)N1C[C@@H]1CCCC[C@H]1CN1CCN(c2nsc3ccccc23)CC1 [Lurasidone hydrochloride] | 0.876
CC(C)c1cc(-c2ccc(F)c3ccccc23)nc(N)n1 | 1.05 and 0.845 and 0.897
O=c1n(CCCN2CCN(c3cccc(Cl)c3)CC2)nc2ccccn12 [Trazodone hydrochloride] | 1.04
CC(CN(C)C)CN1c2ccccc2CCc2ccccc21 (stereo not given) [Trimipramine maleate] | 1.01
Cc1nc2ccccn2c(=O)c1CCN1CCC(C(=O)c2ccc(F)cc2)CC1 [Pirenperone] | 0.645
COc1ccccc1N1CCN(CCN2C(=O)CC3(CCCC3)CC2=O)CC1 | 0.815
CN1CCN2c3ccccc3Cc3ccccc3C2C1 (stereo not given) [Mianserin hydrochloride] | 1.04
COc1cccc([C@H](O)C2CCN(CCc3ccc(F)cc3)CC2)c1OC [Volinanserin] | 1.06
COCCCN1CCC(NC(=O)c2cc(Cl)c(N)c3c2OCC3)CC1 [Prucalopride Succinat] | 1.1
Cc1ccc(Sc2ccccc2N2CCNCC2)c(C)c1 | 1.01
O=C(O)Cc1c[nH]c2ccc(O)cc12 [5-Hydroxyindolacetic acid] | 0.928
Cc1cc2c(s1)Nc1ccccc1N=C2N1CCN(C)CC1 [Olanzapine] | 1.02 ± 0.042
